Test results as given in PubChem BioAssay.
For part of these data: Entries with a potency or affinity are not part of this list. Activity calls are given as the source filed them. Unless noted, cut-off not given; nearly all actives show IC50 up to about 0.91 µM.

Columns and labels:
[1] = antimalarial activity against Dd2 strain (AID 2302;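 active means growth inhibition above 50% at the single 2 µM test dose, taken to imply half-maximal potency below 2 µM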;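 further: 0% = DMSO untreated growth and 100% = chloroquine plus artemisinin killed control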); details: P. falciparum Dd2 in RBCs, LDH growth readout, 72 h; at 2 µM; active compounds read high
[2] = molecular target: Calcium-dependent protein kinase 4 (Plasmodium falciparum (isolate 3D7)) (UniProt Q8IBS5); assay: PfCDPK4 kinase inhibitors, biochemical, TCAMS library (AID 1159588); details: recombinant PfCDPK4, Kinase-Glo ATP depletion luminescence
Sequence of Calcium-dependent protein kinase 4 (Plasmodium falciparum (isolate 3D7)) (Q8IBS5 whole entry, looked up): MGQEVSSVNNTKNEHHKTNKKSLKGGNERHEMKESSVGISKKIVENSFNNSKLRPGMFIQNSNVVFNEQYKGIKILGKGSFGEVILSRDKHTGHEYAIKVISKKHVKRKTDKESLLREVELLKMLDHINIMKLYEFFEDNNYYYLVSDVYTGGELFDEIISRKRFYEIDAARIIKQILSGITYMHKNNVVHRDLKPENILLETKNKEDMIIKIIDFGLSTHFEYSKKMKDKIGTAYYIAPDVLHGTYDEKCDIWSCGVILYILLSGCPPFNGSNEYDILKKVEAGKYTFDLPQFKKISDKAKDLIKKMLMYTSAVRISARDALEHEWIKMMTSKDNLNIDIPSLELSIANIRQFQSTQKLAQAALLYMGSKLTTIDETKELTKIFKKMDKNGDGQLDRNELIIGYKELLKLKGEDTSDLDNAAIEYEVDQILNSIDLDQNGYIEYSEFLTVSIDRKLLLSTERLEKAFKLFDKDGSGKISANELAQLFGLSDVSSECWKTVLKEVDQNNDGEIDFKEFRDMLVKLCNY

SMILES | growth inhibition [1] | outcome [2]
COc1ccc(C[C@H](N)C(=O)N[C@H]2[C@@H](O)[C@H](n3cnc4c(N(C)C)ncnc43)O[C@@H]2CO)cc1 | 91% (active) | inactive
O=c1ccc2ccc(O)c(O)c2o1 | – | inactive
